Active and inactive are the calls of the source.
Legend:
Albumin (Bos taurus) = Albumin (Bos taurus) (UniProt P02769); test: compounds binding labelled BSA control protein – biochemical, small-molecule microarray, Alexa647 label, 635/667 nm fluorescence, artefact control for SMM control protein annotation, profiling panel (AID 1118); conditions: BSA-A647 binding, fluorescence 635 nm, higher = more signal;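 note: score merges 667 nm emission intensity and signal-to-noise per printed compound spot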
[1] = probe aXIP binding to arrayed compounds – biochemical, NeuroSMM set, 635/667 nm fluorescence, primary screen (AID 1119); conditions: small-molecule microarray, higher = more signal, called active from +8 up or from −8 down;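 note: probe is the protein aXip251-270 applied at 1 µg/mL to compound-printed slides; binding of probe to printed compounds measured as 667 nm fluorescence plus signal to noise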
[2] = probe aNOTCH3 binding on compound microarray – biochemical, small-molecule microarray, 635/667 nm fluorescence, primary screen (AID 1120); conditions: higher = more signal;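 note: probe is a biotin-tagged antibody raised against NOTCH3 rather than NOTCH3 protein; score merges spot fluorescence near 667 nm with spot signal to noise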
[3] = probe aNOTCH2 binding on compound microarray – biochemical, small-molecule microarray, 635/667 nm fluorescence, primary screen (AID 1121); conditions: higher = more signal;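 note: score merges feature fluorescence read at 667 nm with its signal to noise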
[4] = target: Carbonic anhydrase 2 (Homo sapiens) (UniProt P00918); test: compounds binding carbonic anhydrase 2 – biochemical, small-molecule microarray, Alexa647-labelled CAII, profiling panel (AID 1122); conditions: CAII-A647 binding fluorescence, higher = more signal
[5] = COS7 lysate on small-molecule microarray, probe aHis, 635 nm (AID 1123); conditions: COS7 cell lysate, fluorescence, higher = more signal;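 note: z-score combines 667nm fluorescence intensity with signal-to-noise per printed compound spot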
[6] = probe aLAP1 signal on lysate-treated microarray – cell lysate, small-molecule microarray, COS7 lysate, primary screen (AID 1124); conditions: probe aLAP1, fluorescence, higher = more signal;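 note: lysate comes from COS7 cells expressing LAP1 and is applied at 0.3 µg/mL; score merges spot fluorescence near 667 nm with signal-to-noise over triplicate slides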
Sam68 (KHDRBS1) = test: compounds binding KHDRBS1 protein – biochemical, small-molecule microarray, 635 nm fluorescence, primary screen (AID 1125); conditions: higher = more signal;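 note: score merges 667 nm channel intensity with signal to noise over triplicate slides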
[7] = test system: Chordin-like protein 2 (CHRDL2); test: compounds binding chordin-like 2 – biochemical, small-molecule microarray, 635 nm fluorescence, primary screen (AID 1126); conditions: fluorescence 635 nm, higher = more signal;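 note: printed compound slides probed with Chrdl2 protein at 4 µg/mL for 1 h at 4 C; score merges 667 nm emission intensity with signal to noise over three replicate slides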
[8] = target: Concanavalin-A (Canavalia ensiformis) (UniProt P02866); test: compounds binding concanavalin A lectin – biochemical, small-molecule microarray, Alexa647 label, 635 nm, artefact control for SMM control protein annotation, primary screen (AID 1127); conditions: ConA-A647 binding fluorescence, higher = more signal;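 note: z combines 667 nm emission intensity with signal-to-noise across three replicate slides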
Sequence of Concanavalin-A (Canavalia ensiformis) (P02866 whole entry, looked up): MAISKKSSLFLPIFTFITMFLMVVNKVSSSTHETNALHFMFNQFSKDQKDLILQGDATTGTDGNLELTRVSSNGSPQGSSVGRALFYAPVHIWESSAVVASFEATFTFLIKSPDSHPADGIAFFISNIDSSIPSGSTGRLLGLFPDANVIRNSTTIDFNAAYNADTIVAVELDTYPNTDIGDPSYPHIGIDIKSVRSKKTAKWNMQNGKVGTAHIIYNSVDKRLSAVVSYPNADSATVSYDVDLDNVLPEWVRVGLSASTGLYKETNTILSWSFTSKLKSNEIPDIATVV

Sequence of Albumin (Bos taurus) (P02769 whole entry, looked up): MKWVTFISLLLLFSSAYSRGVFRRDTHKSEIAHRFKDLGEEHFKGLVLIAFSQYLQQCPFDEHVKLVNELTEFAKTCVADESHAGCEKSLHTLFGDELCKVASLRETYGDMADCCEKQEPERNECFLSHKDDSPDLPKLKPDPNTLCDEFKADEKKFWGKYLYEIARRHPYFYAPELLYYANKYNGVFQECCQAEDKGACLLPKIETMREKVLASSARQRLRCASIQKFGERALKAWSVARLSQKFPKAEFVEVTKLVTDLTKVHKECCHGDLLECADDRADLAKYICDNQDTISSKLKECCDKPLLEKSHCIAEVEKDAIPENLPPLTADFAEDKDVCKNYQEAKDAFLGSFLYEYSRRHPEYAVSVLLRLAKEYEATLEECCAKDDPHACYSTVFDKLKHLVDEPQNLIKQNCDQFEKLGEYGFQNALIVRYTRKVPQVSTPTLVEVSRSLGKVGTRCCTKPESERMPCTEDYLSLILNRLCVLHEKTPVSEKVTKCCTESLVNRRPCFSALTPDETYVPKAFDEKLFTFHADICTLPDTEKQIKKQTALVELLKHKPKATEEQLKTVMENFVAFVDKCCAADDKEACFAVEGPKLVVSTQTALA

Compound	composite z-score (Albumin (Bos taurus))	composite Z-score [1]	composite z-score [2]	composite z-score [3]	composite z-score [4]	composite z-score [5]	composite z-score [6]	composite z-score (Sam68 (KHDRBS1))	composite z-score [7]	composite z-score [8]
C=CCC(OC(C)=O)[C@@H]1[C@@H](N(Cc2ccc(-c3cccc(C(F)(F)F)c3)o2)C(=O)c2cccc3ccccc23)c2cc(OCCCO)ccc2N1C(=O)c1ccc(-c2ccccc2)cc1 (stereo not given in full)	-0.0913	-0.0505 (inactive)	0.0058	-0.053	-0.406	-0.647	-0.272	-0.407	0.634	-0.402
N#Cc1ccc(NN2C(C(O)c3ccccc3)C=CC3C(=O)N(c4ccccc4)C(=O)C32)cc1 (stereo not given)	0.801	0.151 (inactive)	0.222	0.0288	0.809	1.97	0.191	0.0437	-0.605	-0.0029
Cc1ccc(C(C)CC(O)C2C=CC3C(=O)N(Cc4ccccc4)C(=O)C3N2n2cnnc2)o1 (stereo not given)	1.03	0.391 (inactive)	1.3	0.654	0.461	1.7	0.704	1.12	-0.377	1.17
O=C1O[C@@H](c2ccccc2)[C@@H](c2ccccc2)N2[C@@H](c3ccc(O)cc3)[C@]3(C(=O)Nc4ccc(C#CC5=CCCCC5)cc43)[C@@H](C(=O)Nc3nc4ccccc4s3)[C@H]12	0.787	-0.199 (inactive)	0.887	0.47	0.58	2.03	0.784	1.29	0.842	1.1
C=CCN1C(=O)[C@@]2(O[C@@H](CCn3cc([C@H](O)c4ccccc4)nn3)[C@H]([Si](C)(C)c3ccc(OC)cc3)[C@H]2C)c2cc(NC(=O)c3ccc(OC)cc3)ccc21	-0.105	-0.0277 (inactive)	-0.0932	-0.173	0.148	0.637	0.0719	1.03	0.271	0.713
O=C1C[C@@](C(=O)NCc2ccccc2)(c2ccc([N+](=O)[O-])cc2)[C@@H](c2ccc(CO)cc2I)N1C1CCCCC1	-0.13	-0.0966 (inactive)	0.446	0.202	0.448	1.15	-0.0355	1.23	0.633	0.957
C[C@@]1([C@@H](NC(=O)c2cccs2)c2ccc(-c3ccccc3)cc2)C[C@H]1C1CCCCC1	0.0881	0.0169 (inactive)	-0.0027	-0.343	0.786	3.02	-0.165	-0.307	-0.237	-0.419
COCCCNC(=O)[C@@]1(Cc2ccccc2I)c2ccccc2C(=O)N(Cc2ccccc2Cl)[C@H]1c1ccc(CO)cc1	0.681	0.432 (inactive)	-0.0492	-0.139	0.344	0.184	0.438	0.902	-0.105	0.752
[N-]=[N+]=NCc1ccccc1C[C@@]1(C(=O)NCCN2CCOCC2)N=C(c2ccc(OCCCO)cc2)O[C@@H]1c1ccccc1CN=[N+]=[N-]	0.511	-0.0957 (inactive)	0.338	0.12	0.568	2.23	0.0232	1.31	0.139	1.06
CC(C)(C)OC(=O)CC[C@]1(C(=O)N2CCCCC2)N=C(c2ccc(OCCCO)cc2)O[C@H]1c1ccccc1CN=[N+]=[N-]	0.982	-0.43 (inactive)	0.516	0.381	0.801	2.74	0.762	1.3	0.388	1.2
CCCC[C@@H](O)C1=C(COc2ccccc2)Cn2c(=O)n(-c3ccccc3)c(=O)n2[C@H]1CO	-0.0711	-0.116 (inactive)	-0.187	-0.148	-0.0781	0.725	0.148	-0.247	0.0826	-0.494

Source: PubChem BioAssay
